# Measured values: PubChem BioAssay (Tox21)
# A number with no mark means an inactive call. Inconclusive results are not listed. Where a call stands in place of a potency, no number is given. Calls of active or inactive are those of the source. Unless noted, calls come from the whole dose curve; as a rule, active = well fitted curve in the direction sought with a large enough effect; inconclusive = small, poorly fitted or top-dose-only effect, or another doubt; inactive = no such curve, though single readings can be large; an effect the other way counts as inactive or inconclusive.
# Key:
# [1] = qHTS assay to identify small molecule phospholipidosis (PLD) inducers (AID 1259344); note: potency is the fitted concentration of half-maximal effect
# Outline: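 Quantitative HTS in HepG2: compound plus LipidTOX Red dye for 24 h, paraformaldehyde fixation with Hoechst 33342, widefield high-content imaging; amiodarone as positive and DMSO as negative control.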
# [2] = qHTS RealTime-Glo MT Cell Viability Assay in HEK293 cells - 8 hour (AID 1224887; active = well fitted curve in the direction sought with a large enough effect in the repeat runs; an effect the other way counts as inactive or inconclusive; note: top concentration of the series differs between compounds; nearly all actives have a fitted effect of over 50% in size)
# Outline: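 qHTS format; HEK293 cells with NanoLuc/prosubstrate reagent, 37 C/5% CO2 for 5 h pre-dosing; compounds 23 nL in DMSO; luminescence at each time point reflects viable cells.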
# [3] = A CellTox Green Cytotoxicity Assay to monitor cytotoxicity in HEK293 cells - 16 hour (AID 1224888; active = well fitted curve in the direction sought with a large enough effect in the repeat runs; an effect the other way counts as inactive or inconclusive; note: nearly all actives have a fitted effect of over 35% in size)
# Outline: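 Each value comes from one timepoint of a single continuous run in which HEK293 cells with CellTox Green were exposed to compound for up to 40 h at 37 C, dye fluorescence rising with cell death.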
# [4] = qHTS RealTime-Glo MT Cell Viability Assay in HepG2 cells - 0 hour (AID 1224889; active = well fitted curve in the direction sought with a large enough effect in the repeat runs; an effect the other way counts as inactive or inconclusive; note: nearly all actives have a fitted effect of over 50% in size)
# Outline: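 Compound treatment began 5 h after plating HepG2 cells (600/well) with NanoLuc luciferase and prosubstrate. Plates stayed at 37 C for 40 h; luminescence was captured at six time points, 0 h through 40 h.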
# [5] = A CellTox Green Cytotoxicity Assay to monitor cytotoxicity in HepG2 cells - 8 hour (AID 1224890; active = well fitted curve in the direction sought with a large enough effect in the repeat runs; an effect the other way counts as inactive or inconclusive; note: nearly all actives have a fitted effect of over 45% in size)
# Outline: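 Continuous culture of HepG2 cells with a membrane-impermeant DNA dye; rising fluorescence marks dead cells. Compound exposure lasted up to 40 h at 37 C, with reads every 8 h from 0 h.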
# [6] = qHTS assay to identify small molecule antagonists of the estrogen receptor alpha (ER-alpha) signaling pathway using the BG1 cell line in the presence of 0.1 nM 17-beta-estradiol - cell viability counter screen (AID 1259241; active = well fitted curve in the direction sought with a large enough effect in the repeat runs; an effect the other way counts as inactive or inconclusive; note: nearly all actives have a fitted effect of over 40% in size)
# Outline: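 VM7Luc4E2 cells (endogenous ER-alpha, 4×ERE-luciferase), hormone-starved 5 days in charcoal-stripped FBS, were treated with compounds plus 0.1 nM 17beta-estradiol for 22 hr at 37C; viability read in same wells as CellTiter-Fluor live-cell protease fluorescence.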
# [7] = qHTS assay to identify small molecule antagonists of the androgen receptor (AR) signaling pathway using the MDA cell line in the presence of 0.5 nM R1881 - cell viability counter screen (AID 1259242; active = well fitted curve in the direction sought with a large enough effect in the repeat runs; an effect the other way counts as inactive or inconclusive; note: nearly all actives have a fitted effect of over 45% in size)
# Outline: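 Fluorescence from CellTiter-Fluor, which reports protease activity of live cells, was read 30 min after reagent addition to MDA-kb2 cells that had been incubated 16 hr with compound and 0.5 nM R1881.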
# [8] = qHTS assay to identify small molecule HDAC inhibitors (AID 1259364; active = well fitted curve in the direction sought with a large enough effect in the repeat runs; an effect the other way counts as inactive or inconclusive; note: top concentration of the series differs between compounds; nearly all actives have a fitted effect of over 45% in size)
# Outline: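 Endogenous HDAC class I/II activity was measured in wild-type HCT-116 cells by HDAC-Glo luminescence after 2 h compound treatment.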
# [9] = qHTS assay to identify small molecule HDAC inhibitors - cell viability counter screen (AID 1259365; active = well fitted curve in the direction sought with a large enough effect in the repeat runs; an effect the other way counts as inactive or inconclusive; note: series mostly up to about 92 µM; nearly all actives have a fitted effect of over 50% in size)
# Outline: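 Wild-type HCT-116 cells were seeded at 1,500 per well, incubated overnight at 37 C, then exposed to compounds in DMSO for 2hr. Viability was read by CellTiter-Glo luminescence after 30min at room temperature.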
# [10] = qHTS assay to identify small molecule agonists of the sonic hedgehog signaling (Shh) pathway - cell viability counter screen (AID 1259366; active = well fitted curve in the direction sought with a large enough effect in the repeat runs; an effect the other way counts as inactive or inconclusive; note: nearly all actives have a fitted effect of over 50% in size)
# Outline: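 NIH/3T3-derived 3T3 Gli1-Luc cells (stable Gli1-responsive firefly luciferase reporter) were seeded, rested 4 hr at 37 C/5% CO2, then exposed to compounds in DMSO for 24 hr; viability was read by CellTiter-Fluor fluorescence in the same wells.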
# [11] = qHTS assay to identify small molecule antagonists of the sonic hedgehog signaling (Shh) pathway - cell viability counter screen (AID 1259367; active = well fitted curve in the direction sought with a large enough effect in the repeat runs; an effect the other way counts as inactive or inconclusive; note: nearly all actives have a fitted effect of over 55% in size)
# Outline: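 Seed 3T3 Gli1-Luc cells at 2,000 per well; incubate 4 hr; add compound in DMSO, then conditioned medium; incubate at 37C with 5% CO2; add CellTiter-Fluor after 23 hr; read fluorescence 1 hr later.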
# [12] = biological target: Estrogen receptor (Homo sapiens) (UniProt P03372); assay: qHTS assay to identify small molecule antagonists of the estrogen receptor alpha (ER-alpha) signaling pathway using the BG1 cell line in the presence of 0.1 nM 17-beta-estradiol (AID 1259244; active = well fitted curve in the direction sought with a large enough effect in the repeat runs; an effect the other way counts as inactive or inconclusive; note: nearly all actives have a fitted effect of over 50% in size)
# Sequence of Estrogen receptor (Homo sapiens) (P03372 whole entry, looked up): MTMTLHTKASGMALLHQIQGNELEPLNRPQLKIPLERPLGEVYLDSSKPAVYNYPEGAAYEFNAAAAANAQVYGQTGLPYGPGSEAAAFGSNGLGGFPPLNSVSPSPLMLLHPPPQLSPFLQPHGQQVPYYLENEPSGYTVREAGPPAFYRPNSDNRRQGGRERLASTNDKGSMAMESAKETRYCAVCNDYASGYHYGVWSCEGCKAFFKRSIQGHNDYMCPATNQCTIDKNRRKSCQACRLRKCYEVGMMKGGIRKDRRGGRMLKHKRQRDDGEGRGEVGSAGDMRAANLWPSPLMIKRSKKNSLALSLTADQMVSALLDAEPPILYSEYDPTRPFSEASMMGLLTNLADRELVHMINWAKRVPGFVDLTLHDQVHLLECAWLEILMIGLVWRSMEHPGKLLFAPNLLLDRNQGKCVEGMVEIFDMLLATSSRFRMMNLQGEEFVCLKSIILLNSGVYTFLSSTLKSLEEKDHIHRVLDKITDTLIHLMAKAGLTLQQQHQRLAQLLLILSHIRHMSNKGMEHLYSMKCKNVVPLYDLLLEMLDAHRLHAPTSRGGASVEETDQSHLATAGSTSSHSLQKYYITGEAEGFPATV
# Outline: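 Quantitative high-throughput screen in VM7Luc4E2 cells: compound plus 0.1 nM E2 (final), 22 h, 37C, 5% CO2; ONE-Glo added, 30 min room temperature, luminescence measured.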
compound,measurement,setting,value
NC[C@@H]1CC[C@@H](N)[C@@H](O[C@H]2[C@H](O)[C@@H](O[C@H]3O[C@H](CO)[C@@H](O)[C@H](N)[C@H]3O)[C@H](N)C[C@@H]2N)O1,Potency,[1],inactive
CC1=C(/C=C/C(C)=C/C=C/C(C)=C\C(=O)O)C(C)(C)CCC1,Potency,[2],inactive
same,Potency,[3],inactive
same,Potency,[4],inactive
same,Potency,[5],inactive
same,Potency,[6],inactive
same,Potency,[7],inactive
same,Potency,[8],inactive
same,Potency,[9],inactive
same,Potency,[10],inactive
same,Potency,[11],inactive
Nc1cccnc1N,Potency,[2],inactive
same,Potency,[3],inactive
same,Potency,[4],inactive
same,Potency,[5],inactive
same,Potency,[7],inactive
same,Potency,[12],inactive
same,Potency,[8],inactive
same,Potency,[9],inactive
C=CC[N+]1([C@H]2C[C@H]3[C@@H]4CC[C@H]5C[C@H](O)[C@@H](N6CCOCC6)C[C@]5(C)[C@H]4CC[C@]3(C)[C@H]2OC(C)=O)CCCC1,Potency,[1],inactive
NC(=O)c1cc[n+](CC2=C(C(=O)O)N3C(=O)[C@@H](NC(=O)C(c4ccccc4)S(=O)(=O)[O-])[C@H]3SC2)cc1 (some centres not stated),Potency,[1],inactive
C=CC[N@@+]12CC[C@@]34c5ccccc5N5/C=C6/[C@H]7C[C@H]8[C@@]9(CC[N@@+]8(CC=C)C/C7=C/CO)c7ccccc7N(/C=C(/[C@@H](C[C@@H]31)/C(=C\CO)C2)[C@H]54)[C@@H]69,Potency,[1],inactive
O=C(O)Cc1nn(Cc2ccc(Br)cc2F)c(=O)c2ccccc12,Potency,[1],inactive
Cc1cn([C@H]2C[C@H](O)[C@@H](CO)O2)c(=O)[nH]c1=O,Potency,[1],inactive
CC(C)OC(=O)Nc1ccc2nc(-c3cscn3)[nH]c2c1,Potency,[1],inactive
C=C1[C@@H]2CC[C@@H](C2)C1(C)C,Potency,[1],inactive
CCC1OC(=O)C[C@@H](O)[C@H](C)[C@@H](O[C@@H]2O[C@H](C)C[C@H](N(C)C)[C@H]2O)[C@@H](CC=O)C[C@@H](C)C(=O)/C=C/[C@]2(C)OC2C1C (some centres not stated),Potency,[1],inactive
CC(C)C[C@@H](NC(=O)[C@@H](O)[C@H](N)Cc1ccccc1)C(=O)O,Potency,[1],inactive
CC(=O)Nc1ccc(OC(C)=O)cc1,Potency,[1],inactive
CCN(CC)C(=O)c1cccnc1,Potency,[1],inactive
NCC(O)CC(=O)O (configuration not stated),Potency,[1],inactive
Cc1ncc(C[n+]2csc(CCOP(=O)(O)O)c2C)c(N)n1,Potency,[1],inactive
CC[C@@H](C)[C@H](N)C(=O)O,Potency,[1],inactive
CC/C(=C(/CC)c1ccc(OP(=O)(O)O)cc1)c1ccc(OP(=O)(O)O)cc1,Potency,[1],inactive
CCN(CC)CCOC[C@H]1O[C@@H](O)[C@H](OCCN(CC)CC)[C@@H](O)[C@@H]1O,Potency,[1],inactive
CN1C(=O)C[C@@H](C(=O)N[C@@H](Cc2cnc[nH]2)C(=O)N2CCC[C@H]2C(N)=O)NC1=O,Potency,[1],inactive
CNC(=O)C[C@@H](N)C(=O)N[C@@H](C(=O)N[C@@H]1C(=O)N2[C@@H]1SC(C)(C)[C@@H]2C(=O)O)c1ccc(O)cc1,Potency,[1],inactive
CC(C)=CCC/C(C)=C/CC/C(C)=C/CC/C(C)=C/CC1=C(C)C(=O)c2ccccc2C1=O,Potency,[1],inactive
CC(=O)O[C@H]1C[C@@H]2CC[C@@H]3[C@H](CC[C@@]4(C)[C@H]3C[C@H]([N+]3(C)CCCCC3)[C@@H]4OC(C)=O)[C@@]2(C)C[C@@H]1[N+]1(C)CCCCC1,Potency,[1],inactive
O=C1CC[C@@H](C(=O)N[C@H]2C[C@@H]2c2ccccc2)N1,Potency,[1],inactive
CC(CNC(=O)c1cccnc1)NC(=O)c1cccnc1 (configuration not stated),Potency,[1],inactive
CN(Cc1ccccc1)Cc1ccccc1,Potency,[1],inactive
O=C(O)CC(O)(CC(=O)O)C(=O)O,PLD induction,[1],-0.895% [at 1.53 µM]
CN1[C@@H](CC(=O)c2ccccc2)CCC[C@H]1C[C@H](O)c1ccccc1,Potency,[1],inactive
CC1(C)CCC(NC(=O)[C@@H](N)CCC(=O)O)CC1,Potency,[1],inactive
Cc1onc(-c2c(F)cccc2Cl)c1C(=O)N[C@@H]1C(=O)N2[C@@H]1SC(C)(C)[C@@H]2C(=O)O,Potency,[1],inactive
O=C(O)/C=C/C(=O)Nc1ccc(S(=O)(=O)Nc2nccs2)cc1,Potency,[1],inactive
FC(F)(F)C(F)(F)C(F)(F)C(F)(F)C(F)(F)F,Potency,[1],inactive
CCC(O)c1ccccc1 (configuration not stated),Potency,[1],inactive
CC(=NCc1ccccc1)c1ccccc1O,Potency,[1],inactive
O.O.O.O.O.O.O.O=S(=O)([O-])[O-].[Co+2],Potency,[1],inactive
CCc1ncnc2cc(OC)c(OC)cc12,Potency,[1],inactive
O=C(O)COc1ccc(C(=O)c2cccs2)c(Cl)c1Cl,Potency,[1],inactive
CC1(C)S[C@@H]2[C@H](NC(=O)[C@@H](NC(=O)N3CCNC3=O)c3ccccc3)C(=O)N2[C@H]1C(=O)O,Potency,[1],inactive
C[N+](C)(C)CCOP(=O)(O)OP(=O)([O-])OC[C@H]1O[C@@H](n2ccc(N)nc2=O)[C@H](O)[C@@H]1O,Potency,[1],inactive
CO/N=C(\C(=O)N[C@@H]1C(=O)N2C(C(=O)O)=C(CSc3nc(C)c(CC(=O)O)s3)CS[C@H]12)c1csc(N)n1,Potency,[1],inactive
CNCCC=C1c2ccccc2CCc2ccccc21,Potency,[1],10 µM (active)
CCCn1c(=O)[nH]c(=O)c2[nH]cnc21,Potency,[1],inactive
CCCOC(=O)c1ccccc1O,Potency,[1],inactive
CC1CCCC(C)N1NC(=O)c1ccc(Cl)c(S(N)(=O)=O)c1 (configuration not stated),Potency,[1],inactive
C(=C\c1ccncc1)/c1ccccc1,Potency,[1],inactive
CO[C@H]1C[C@@H]2CC[C@@H](C)[C@@](O)(O2)C(=O)C(=O)N2CCCC[C@H]2C(=O)O[C@H]([C@H](C)C[C@@H]2CC[C@@H](O)[C@H](OC)C2)CC(=O)[C@H](C)C=C(C)[C@@H](O)[C@@H](OC)C(=O)[C@H](C)C[C@H](C)/C=C/C=CC=C1C,Potency,[1],inactive
